Measured values: PubChem BioAssay AID686978 (National Center for Advancing Translational Sciences (NCATS), 2013)
Hit rate of the full screen: of about 420,000 compounds, about 64,000 (15%) were called active. Another 27% or so got no clear call; they are omitted. Calls come from the whole dose curve; as a rule, active = well fitted inhibition curve with a large enough effect; inconclusive = small, poorly fitted or top-dose-only effect; inactive = flat fitted curve, though single readings scatter. These entries were drawn from the full list. Entries that show only a call come without a potency.
Potency is the fitted concentration of half-maximal effect.

Assay: qHTS for Inhibitors of human tyrosyl-DNA phosphodiesterase 1 (TDP1): qHTS in cells in absence of CPT; note: nearly all actives have a fitted effect of over 55% in size
Settings: DT40 Tdp1-/- hTDP1 cells, no CPT, ATP luminescence, 48 h; activity change, negative = growth inhibition: at 46.2 µM (top of the series)
In short: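 Stably hTDP1-transfected Tdp1-null chicken DT40 cells were treated with library compounds minus camptothecin and grown for at least 48 hr at 37 °C, after which cellular ATP was quantified by luminescence.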
With `Cc1cc(=O)n2nc(N3CCC(C(=O)Nc4c(F)c(F)c(F)c(F)c4F)CC3)sc2n1` the Potency was “inactive”. For `CN(C)S(=O)(=O)c1ccc(Cl)c(NC(=O)COC(=O)CC(NC(N)=O)c2ccc(Cl)cc2)c1` (configuration not stated), the Potency was “inactive”. In the case of `Cc1ccc(C(C)(C)C)c(OCCCCN2CCCC2)c1`, the Potency is reported as 29.1 µM (active). For `CC(C)(C)n1nnnc1C(c1ccc2ncccc2c1)N1CCSCC1` (configuration not stated), the Potency was “inactive”. In the case of `CC(=O)Nc1c(-c2ccc(C)cc2)nc2ccc(Cl)cn12`, the Potency is reported as “inactive”. In the case of `O=C(Nc1ccc(N2CCOCC2)nc1)c1c(F)cccc1F`, the Potency is reported as “inactive”. With `O=C(Nc1ccc(F)cc1)N1CCN(c2ccc(F)cc2)CC1` the Potency was “inactive”. With `Cn1c(SCC(=O)NC2CCCCC2)nnc1-c1ccc(N)cc1` the Potency was “inactive”. In the case of `Cc1cc(C)c(C)c(S(=O)(=O)N[C@@H](C)C(=O)OC(C)C(=O)NC(N)=O)c1C` (some centres not stated), the Potency is reported as “inactive”. For `O=C(Cn1cnc2cc([N+](=O)[O-])ccc2c1=O)NC(=O)NCc1ccccc1`, the Potency was “inactive”. For `CCOc1ccc(N/C=C/C(=O)c2ccccc2)cc1`, the Potency was “inactive”. For `CCOC(=O)N1CCC(N2Cc3cccc(C(=O)Nc4c(C)cccc4CC)c3C2=O)CC1`, the Potency was 23.1 µM (active). For `COc1ccc(/C=C/C(=O)NC(=S)NN2CCCCC2c2cccnc2)cc1` (configuration not stated), the Potency was “inactive”. In the case of `CCOC(=O)c1ccc(NC(=S)Nc2cc(C)cc(C)n2)cc1`, the Potency is reported as “inactive”. With `C=C(C)C1CC=C(C)/C(=N/NC(=O)CCCNc2cccc(C)c2)C1` (configuration not stated) the Potency was “inactive”. For `Cc1cc(NC(=O)c2ccc(F)cc2)ccc1NC(=O)c1ccco1`, the Potency was “inactive”. For `CC(NC(=O)c1cccc(S(=O)(=O)N2CCc3ccccc3C2)c1)c1ccco1` (configuration not stated), the Potency was “inactive”. With `CN(C(=O)C1CCOC1)c1nnc(-c2cccnc2)s1` (configuration not stated) the Potency was “inactive”. For `CN1C=CC=C/C1=C1\SC(=S)N(Cc2ccccc2)C1=O`, the Potency was “inactive”. In the case of `O=C1CSC(c2ccc(Cl)cc2)N1` (configuration not stated), the Potency is reported as “inactive”. With `O=C(NCc1ccccc1)[C@@H]1CSC2c3ccccc3C(=O)N21` (some centres not stated) the Potency was “inactive”. In the case of `COc1ccc(C(=O)Nc2cccnc2)cc1C(=O)Nc1cccnc1`, the Potency is reported as “inactive”. In the case of `CCOC(=O)c1c(N)nn(C(=O)c2ccccc2)c1-c1ccccc1`, the Potency is reported as “inactive”. For `CCOc1ccc(-c2n[nH]c(=S)n2/N=C/c2cc3c(cc2[N+](=O)[O-])OCO3)cc1`, the Potency was “inactive”. For `O=C(NN=CC=Cc1ccccc1)C(O)C(O)C(=O)NN=CC=Cc1ccccc1` (configuration not stated), the Potency was “inactive”. For `O=C(O[C@@H]1[C@H](Cc2ccccc2)NS(=O)(=O)[C@H]2C[C@@H]3C=C[C@]12O3)c1ccccc1Br`, the Potency was 16.4 µM (active). For `CC(C)CN(CC(C)C)C(=O)CN1c2cccc3cccc(c23)S1(=O)=O`, the Potency was “inactive”. For `O=C1CCN(C(=O)Nc2ccccc2)N1`, the Potency was “inactive”. With `CCN(C(=O)COC(=O)c1ccccc1O)c1cccc2ccccc12` the Potency was “inactive”. With `O=C(Nc1cccc(Br)c1)C1CC(=O)N(C2CCCC2)C1` (configuration not stated) the Potency was “inactive”. In the case of `CCC(=O)N1CCC(C(N)=O)(N2CCCCC2)CC1`, the Potency is reported as “inactive”. In the case of `COc1ccc(CNC(=O)C2CCN(C(=O)c3ccccc3)CC2)cc1`, the Potency is reported as “inactive”. In the case of `Cc1ccc(C2=CSC3=NS(=O)(=O)CCN23)cc1C`, the Potency is reported as “inactive”. In the case of `O=C(CSc1ncnc2c1nnn2Cc1ccc(F)cc1)NC1CCCC1`, the Potency is reported as “inactive”. For `CCCCNC(=O)C1(O)c2ccccc2NC(=O)N1c1ccc(Cl)cc1` (configuration not stated), the Potency was “inactive”. For `CCc1ccc2c(c1)C1(NN=C(c3ccccc3)S1)C(=O)N2` (configuration not stated), the Potency was 2.31 µM (active). In the case of `CN(C)c1ccc(C(CC(=O)O)C(=O)O)cc1` (configuration not stated), the Potency is reported as “inactive”. In the case of `CN(Cc1cn(Cc2ccc(C(F)(F)F)cc2)nn1)C1CN(Cc2cn(Cc3ccc(C(F)(F)F)cc3)nn2)S(=O)(=O)C1` (configuration not stated), the Potency is reported as 4.61 µM (active). In the case of `COc1cc(NC(=O)C2CCN(c3cnccn3)CC2)cc(OC)c1`, the Potency is reported as “inactive”. In the case of `O=C(CCc1ccc(S(=O)(=O)NC2CCCCC2)cc1)NCc1ccccc1`, the Potency is reported as “inactive”. In the case of `CCOC(=O)c1cnc2nc(SCc3ccccc3Cl)[nH]n2c1=O`, the Potency is reported as “inactive”. For `COC(=O)COc1ccc(S(=O)(=O)Nc2ccc(NC(C)=O)cc2)cc1`, the Potency was “inactive”. In the case of `CCOC(=O)C1=C(c2ccccc2)NC(=O)NC1c1cc(OCC)c(O)c([N+](=O)[O-])c1` (configuration not stated), the Potency is reported as “inactive”. With `CCC(=O)c1ccc(OCC(O)CN2CCN(c3cccc(C(F)(F)F)c3)CC2)cc1` (configuration not stated) the Potency was 25.9 µM (active). With `COc1ccc(C2OC(CCc3ccccc3)Cc3[nH]c(=S)[nH]c(=O)c32)cc1` (configuration not stated) the Potency was 18.4 µM (active). With `CCOC(=O)CNC(=O)CN1C(=O)CCSc2ccccc21` the Potency was “inactive”. For `CCN(CC)C(=O)CSc1nnc(-c2cccc(OC)c2)o1`, the Potency was “inactive”. With `N#CCCN(C(=O)COC(=O)C1CCN(c2ccc(C(F)(F)F)cn2)CC1)c1ccc(F)cc1` the Potency was “inactive”. With `COc1ccc(C(=O)n2nc(C)c(Br)c2C)cc1OC` the Potency was “inactive”. In the case of `COc1ccc(S(=O)(=O)NCC2CCCN(C(=O)c3occc3C)C2)cc1` (configuration not stated), the Potency is reported as “inactive”. In the case of `CCn1c(SCC(=O)Nc2ccc(Br)cc2)nc2sc3c(c2c1=O)CCN(C)C3`, the Potency is reported as “inactive”. For `COc1ccc([N+](=O)[O-])cc1-c1nc2ccccc2nc1-c1ccccc1`, the Potency was “inactive”. For `CC(=O)c1cccc(-c2cnc3c(NC=O)cc(-c4ccccc4Oc4ccccc4)cn23)c1`, the Potency was 14.6 µM (active). For `O=c1[nH]n(-c2ccc([N+](=O)[O-])cc2)c(=O)c2ccccc12`, the Potency was “inactive”. For `COc1ccc(N/C=C(\C2OC(=O)c3ccccc32)[N+](=O)[O-])cc1` (configuration not stated), the Potency was 23.1 µM (active). For `Cn1c(=O)c2c(nc(NCCc3ccccc3)n2Cc2ccccc2Br)n(C)c1=O`, the Potency was “inactive”. For `CCCS(=O)(=O)Nc1cccc(-c2cn3ccsc3n2)c1`, the Potency was 25.9 µM (active). In the case of `Cc1c(-c2cccc(Cl)c2)nc2ccccc2c1C(=O)OCC(=O)N(C)C1CCS(=O)(=O)C1` (configuration not stated), the Potency is reported as “inactive”. In the case of `CSCCC(NC(=O)COc1ccccc1)C(=O)OCc1ccc(Cl)cc1` (configuration not stated), the Potency is reported as “inactive”. In the case of `COc1ccc(C2CC(c3ccc([N+](=O)[O-])cc3)=NN2C(C)=O)cc1` (configuration not stated), the Potency is reported as 14.6 µM (active). In the case of `CC(=O)c1ccc(NC(=O)C(C)NCc2ccc(Cl)cc2)cc1` (configuration not stated), the Potency is reported as “inactive”. For `Cc1ccc(C)c2[nH]c(=O)c(CCNC(=O)CC(C)C)cc12`, the Potency was “inactive”. For `O=C(NCCN1CCN(Cc2ccccc2)CC1)c1cc2c(=O)[nH]c3ccccc3c2s1`, the Potency was 25.9 µM (active). With `CN1CCCN(C(=O)C2CCCCC2)CC1` the Potency was “inactive”. For `CC(=O)N(OCc1ccc(OC(C)C)c(Cl)c1)C(C)=O`, the Potency was “inactive”. With `CNc1[nH]ncc1[N+](=O)[O-]` the Potency was “inactive”. With `CCCCN1C(=O)CC(N2CCOCC2)C1=O` (configuration not stated) the Potency was “inactive”.
